Source: PubChem BioAssay (NCATS)
Inconclusive results are not listed. Activity calls are given as the source filed them. Calls follow the shape of the dose curve; as a rule, active = well fitted cell-killing curve with a large enough effect; inconclusive = small, poorly fitted or top-dose-only effect; inactive = flat fitted curve, though single readings scatter. Where a SMILES comes first, the peptide text is derived from it. [ ]: non-standard residue; d: D form. pGlu = O=C1CC[C@@H](C(=O)O)N1; Thz = O=C(O)[C@@H]1CSCN1

Test: qHTS assay to identify small molecule inhibitors of chordoma cells - UCH-2 (AID 1259356)
Settings: UCH-2 chordoma viability, CellTiter-Glo ATP luminescence, 48 h; series mostly up to 46.1 µM; activity change, negative = inhibition: at the top concentration
Source text: NIH Chemical Genomics Center [NCGC]
Chordoma is a rare and slow growing tumor that can occur anywhere along the spine, from the base of the skull to the tailbone. Current treatment options for chordoma is surgery and radiation therapy for those who are not candidates for surgery. But chordomas tend to return in the same location or surrounding areas of the original tumor after surgery and/or radiation. Chemotherapy can slow down the progression of the tumor. As chordoma is slow growing, the general cytotoxic agents that kill fast growing cells are ineffective, and some patients have been reported to respond to molecularly targeted drugs.
NCATS Pharmaceutical Collection (NPC) containing approximately 3000 clinically approved and investigational drugs were used to screen at 15 concentrations in a chordoma cell lines, UCH-2, to identify small molecule compounds that can inhibit chordoma cell growth.
NCGC Assay Protocol Summary:
Human chordoma cell line UCH-2 was dispensed at 800 per well in 4uL of culture medium into white solid bottom 1536-well plates (Corning Life Sciences, Corning, NY) using a Multidrop Combi (Thermo Scientific, Waltham, MA) dispenser. The assay plates were incubated at 37 C and 5% CO2 for an overnight, and then 23nL of compounds dissolved in DMSO and positive control were transferred using a Pintool station (Wako, San Diego, CA). Compound treatment was followed by the addition of 1uL of the combination compounds (1uM Auranofin, 500nM each of Camptothecin, Doxorubicin, Rubitecan, and Topotecan) and assay medium to each well of the assay plates using Flying Reagent Dispenser (FRD, Aurora Discovery, San Diego, CA). The assay plates were incubated at 37 C and 5% CO2 for 48hr. Then 5uL of CellTiter-Glo reagent (Promega Corporation, Madison, WI) was added to each well of the assay plates using FRD. After 30min incubation at room temperature, the luminescence signal was quantified using a ViewLux plate reader (PerkinElmer, Shelton, CT).
% is scaled to controls: 0 for no effect and ±100 for the full control effect; potency is read from the fitted curve at half-maximal effect.

SMILES	activity change, negative = inhibition	Potency
C#CC1(O)CC[C@H]2[C@@H]3CCC4=CCCC[C@@H]4[C@H]3CC[C@@]21C (stereo not given in full)	7.32% [at 20.6 µM] (inactive)	–
O=C(O)/C=C/C(O)c1ccc(Cl)cc1 (stereo not given)	5.59% (inactive)	–
CO[C@H]1C[C@@H]2CC[C@@H](C)[C@@](O)(O2)C(=O)C(=O)N2CCCC[C@H]2C(=O)O[C@H]([C@H](C)C[C@@H]2CC[C@@H](O)[C@H](OC)C2)CC(=O)[C@H](C)C=C(C)[C@@H](O)[C@@H](OC)C(=O)[C@H](C)C[C@H](C)/C=C/C=CC=C1C	–	inactive
O=C(/C=C/c1ccccc1)NCCO	-5.9% (inactive)	–
O=C(O)[C@H](CC(=O)N1C[C@H]2CCCC[C@H]2C1)Cc1ccccc1	-19.7% (inactive)	–
c1ccc2sc(SSc3nc4ccccc4s3)nc2c1	10.3% (inactive)	–
Nc1c(CC(=O)O)cccc1C(=O)c1ccc(Br)cc1	-2.44% (inactive)	–
O=C1CN(/N=C/c2ccc([N+](=O)[O-])o2)C(=O)N1	-2.13% (inactive)	–
CCCCCCCCCCCC(=O)[O][Sn]([CH2]CCC)([CH2]CCC)[O]C(=O)CCCCCCCCCCC	0.318% (inactive)	–
Clc1ccccc1-c1nc(-c2ccncc2)no1	-3.52% (inactive)	–
Nc1ccc(C(=O)O)c(O)c1	2.67% (inactive)	–
Cc1[nH]cnc1CN1CCc2c(c3ccccc3n2C)C1=O	5.69% (inactive)	–
C[N+](C)(C)CCOP(=O)(O)OP(=O)([O-])OC[C@H]1O[C@@H](n2ccc(N)nc2=O)[C@H](O)[C@@H]1O	-8.03% (inactive)	–
Nc1cc(-c2ccncc2)c[nH]c1=O	2.96% (inactive)	–
Cc1nc2ccccc2n1Cc1ccc(Cl)cc1	-5.68% (inactive)	–
Cc1c(C(=O)O)c(O)cc2c1C(=O)c1c(O)c([C@@H]3O[C@H](CO)[C@@H](O)[C@H](O)[C@H]3O)c(O)c(O)c1C2=O	-15.6% (inactive)	–
CN1[C@@H](CC(=O)c2ccccc2)CCC[C@H]1C[C@H](O)c1ccccc1	12.8% (inactive)	–
COc1cccc2c1C(=O)c1c(O)c3c(c(O)c1C2=O)C[C@@](O)(C(=O)CO)C[C@@H]3O[C@H]1C[C@H](N)[C@H](O[C@@H]2CCCCO2)[C@H](C)O1	–	18.3 µM (active)
O=C1CC[C@@H](C(=O)N2CSC[C@H]2C(=O)O)N1 ([pGlu]-[Thz]-OH)	12.6% (inactive)	–
COc1ccc(/C=C/C(=O)Nc2ccccc2C(=O)O)cc1OC	2.91% (inactive)	–

SMILES	activity change, negative = inhibition	Potency
CC(=O)O[C@H]1C[C@@]2(C)[C@@H](C[C@@H](O)[C@H]3[C@@]4(C)CC[C@@H](O)[C@@H](C)[C@@H]4CC[C@@]32C)/C1=C(\CCC=C(C)C)C(=O)O	-3.81% (inactive)	–
CC(C(=O)O)c1ccc(C(=O)c2ccccc2)s1 (stereo not given)	10.7% [at 20.6 µM] (inactive)	–
CC(C(=O)O)c1ccc(C(=O)c2cccs2)cc1 (stereo not given)	7.17% [at 20.6 µM] (inactive)	–
CCCCCCCCCCCCCCCCCC(=O)O	12.7% (inactive)	–
C#C[C@]1(O)CC[C@H]2[C@@H]3CCc4cc(O)ccc4[C@H]3CC[C@@]21C	4.65% (inactive)	–
NC(=O)C(c1ccccc1)(c1ccccc1)[C@@H]1CCN(CCc2ccc3c(c2)CCO3)C1	4.86% (inactive)	–
CC1(C)S[C@@H]2[C@H](NC(=O)[C@H](NC(=O)N3CCN(S(C)(=O)=O)C3=O)c3ccccc3)C(=O)N2[C@H]1C(=O)O	0.561% (inactive)	–
COc1cc(/C=C/C(=O)N2CCN(CC(=O)N3CCCC3)CC2)cc(OC)c1OC	-0.0458% (inactive)	–
CC(=O)[C@]1(O)Cc2c(O)c3c(c(O)c2[C@@H](O[C@H]2C[C@H](N)[C@H](O)[C@H](C)O2)C1)C(=O)c1c(O)cccc1C3=O	–	20.6 µM (active)
C=CCCCCCCCCC(=O)O	3.15% (inactive)	–
Cc1cc(O)c2ccccc2c1O	7.02% (inactive)	–
CC(N)C(=O)OC(C)(C)Cc1ccc(Cl)cc1 (stereo not given)	-0.872% (inactive)	–
Cc1ccc(C(=O)c2ccc(CC(=O)O)n2C)cc1	-1.93% [at 20.6 µM] (inactive)	–
C=C(Nc1ccc(OCC)cc1)Nc1ccc(OCC)cc1	–	inactive
O=C(OCc1ccccc1)c1ccccc1	7.98% (inactive)	–
O=c1[nH]c2ccccc2n1CCCN1CCN(C(c2ccccc2)c2ccccc2)CC1	-19.8% (inactive)	–
COC(=O)C1=C(C)NC(C)=C(C(=O)OCC(C)C)C1c1ccccc1[N+](=O)[O-] (stereo not given)	1.33% (inactive)	–
CC(C(=O)O)c1ccc2c(c1)[nH]c1ccc(Cl)cc12 (stereo not given)	6.87% (inactive)	–
CCCCCC[C@@H](O)C/C=C\CCCCCCCC(=O)O	–	inactive
Cc1c(Nc2ncccc2C(=O)O)cccc1C(F)(F)F	7.85% [at 20.6 µM] (inactive)	–
